PubChem BioAssay AID1159580 (chemical genetic matrix, 2015)
“And” between values parts separate entries of the source, which are not always exact repeats. Equal values may be shown once. About 2,000 (36%) of roughly 5,500 compounds were called active. About 18% were inconclusive and are not listed. Cut-off read from the data, not from the text of the source: active = normalized growth mostly below about 0.91 (no sharp cut-off); inconclusive = no clear call, values can overlap the other calls; inactive = mostly above about 0.92. This is one part of the list.

Assay: chemical genetic growth profiling, strain panel (AID 1159580);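 note: tested at 20 µM; growth read once vehicle control cultures reached saturation at 30 °C; 1 = growth at the plate median or of vehicle wells; lower values mean less growth of the strain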
Settings: S. cerevisiae deletion strains, growth OD

Measured: normalized growth

COc1ccccc1N1CCN(CCCNc2cc(=O)n(C)c(=O)n2C)CC1
inactive: locus YAL013W, strain DEP1, active compounds read low 0.976 | locus YAL021C, strain ccr4, active compounds read low 0.998 | locus YAL026C, strain drs2, active compounds read low 1.02 | locus YAL030W, strain snc1, active compounds read low 1.01 | locus YAL040C, strain CLN3, active compounds read low 1 | locus YBL061C, strain skt5, active compounds read low 1.01 | locus YBR009C, strain hhf1, active compounds read low 1 | locus YBR021W, strain FUR4, active compounds read low 1.05 | locus YBR023C, strain chs3, active compounds read low 1.02 | locus YBR171W, strain sec66, active compounds read low 1.02 | locus YBR229C, strain ROT2, active compounds read low 0.952 | locus YBR231C, strain swc5, active compounds read low 1.01 | locus YBR279W, strain paf1, active compounds read low 1.01 | locus YCL011C, strain gbp2, active compounds read low 1.01 | locus YCL016C, strain dcc1, active compounds read low 1.01 | locus YCL029C, strain bik1, active compounds read low 0.984 | locus YCL061C, strain MRC1 (second series), active compounds read low 1 | locus YCL061C, strain MRC1, active compounds read low 1.02 | locus YCL069W, strain vba3, active compounds read low 1.02 | locus YCR088W, strain abp1, active compounds read low 1.01 | locus YDL005C, strain med2, active compounds read low 1.02 | locus YDL035C, strain GPR1, active compounds read low 0.986 | locus YDL040C, strain nat1, active compounds read low 0.994 | locus YDL074C, strain BRE1, active compounds read low 0.961 | locus YDL101C, strain DUN1, active compounds read low 0.959 | locus YDL134C, strain PPH21, active compounds read low 0.984 | locus YDL185W, strain tfp1, active compounds read low 0.961 | locus YDL192W, strain arf1, active compounds read low 0.99 | locus YDR001C, strain nth1, active compounds read low 1.01 | locus YDR069C, strain doa4, active compounds read low 1.01 | locus YDR101C, strain arx1, active compounds read low 0.994 | locus YDR137W, strain rgp1, active compounds read low 1.03 | locus YDR150W, strain NUM1, active compounds read low 0.968 and 1.01 | locus YDR159W, strain sac3, active compounds read low 1 | locus YDR162C, strain NBP2, active compounds read low 0.962 | locus YDR195W, strain ref2 1.01 | locus YDR297W, strain sur2, active compounds read low 1.01 | locus YDR318W, strain mcm21, active compounds read low 1.01 | locus YDR334W, strain swr1, active compounds read low 1.02 | locus YDR335W, strain msn5, active compounds read low 1.02 | locus YDR363W, strain ESC2, active compounds read low 1 | locus YDR388W, active compounds read low 0.998 | locus YDR392W, strain spt3, active compounds read low 0.944 | locus YDR502C, strain sam2, active compounds read low 1 | locus YEL003W, strain gim4, active compounds read low 1.01 | locus YEL037C, strain rad23, active compounds read low 1.01 | locus YEL061C, strain CIN8 (second series), active compounds read low 1.01 | locus YEL061C, strain CIN8, active compounds read low 0.986 | locus YER002W, strain NOP16, active compounds read low 0.991 | locus YER015W, strain faa2, active compounds read low 1.02 | locus YER016W, strain bim1, active compounds read low 1.02 | locus YER110C, active compounds read low 0.994 | locus YER111C, strain swi4, active compounds read low 1 | locus YER155C, strain BEM2 (second series), active compounds read low 1.02 | locus YER155C, strain BEM2, active compounds read low 0.993 | locus YER167W, strain BCK2, active compounds read low 0.98 | locus YFR010W, strain ubp6, active compounds read low 1.02 | locus YGL078C, strain dbp3, active compounds read low 0.99 | locus YGL086W, strain mad1, active compounds read low 1.01 | locus YGL167C, strain pmr1, active compounds read low 1.01 | locus YGL173C, strain kem1, active compounds read low 1.01 | locus YGL227W, strain vid30, active compounds read low 1.01 | locus YGL240W, strain doc1, active compounds read low 0.996 | locus YGL248W, strain PDE1, active compounds read low 0.974 | locus YGL253W, strain hxk2, active compounds read low 1.01 | locus YGR078C, strain PAC10, active compounds read low 0.981 and 0.985 | locus YGR135W, strain pre9, active compounds read low 0.985 | locus YGR229C, strain SMI1, active compounds read low 1.01 | locus YGR252W, strain gcn5, active compounds read low 1.05 | locus YHR013C, strain ard1, active compounds read low 1.01 | locus YHR027C, strain rpn1, active compounds read low 1.01 | locus YHR030C, strain SLT2, active compounds read low 0.983 | locus YHR079C, strain IRE1 (second series), active compounds read low 1 | locus YHR094C, strain hxt1, active compounds read low 0.992 | locus YHR129C, strain ARP1, active compounds read low 0.988 | locus YHR142W, strain chs7, active compounds read low 1.01 | locus YHR200W, strain rpn10, active compounds read low 0.994 | locus YIL066C, strain RNR3, active compounds read low 0.985 | locus YIL073C, strain SPO22, active compounds read low 0.998 | locus YIL125W, strain kgd1, active compounds read low 0.997 | locus YIR030C, strain dcg1, active compounds read low 0.983 | locus YJL092W, strain hpr5, active compounds read low 1.01 | locus YJL095W, strain BCK1 (second series), active compounds read low 1.01 | locus YJL095W, strain BCK1, active compounds read low 1 | locus YJL115W, strain asf1, active compounds read low 1.03 | locus YJL129C, strain trk1, active compounds read low 1.05 | locus YJL134W, strain LCB3, active compounds read low 0.98 | locus YJL154C, strain vps35, active compounds read low 1.02 | locus YJL164C, strain tpk1, active compounds read low 1.01 | locus YJL166W, strain qcr8, active compounds read low 1.01 | locus YJL168C, strain set2, active compounds read low 0.998 | locus YJL187C, strain SWE1 (second series), active compounds read low 0.978 | locus YJL187C, strain SWE1, active compounds read low 1.01
